# PubChem BioAssay (Tox21)
# Inconclusive results are not listed. Activity calls are given as the source filed them. Calls come from the whole dose curve; as a rule, active = well fitted cell-killing curve with a large enough effect in the repeat runs; inconclusive = weak or mixed curves, or effect the other way; inactive = no such curve, though single readings can be large or run the other way.
# Assay: Caspase-3/7 induction in CHO-K1 cells by small molecules, qHTS cell viability counter screen (AID 1346979); note: nearly all actives have a fitted effect of over 35% in size
# Settings: CellTiter-Fluor fluorescence, 17 h; series mostly up to 92.4 µM; activity change, negative = cytotoxicity: at the top concentration
# Procedure, shortened: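 Following a 5hr settling period, CHO-K1 cells at 1,500 per well received DMSO-dissolved compounds. Cell viability was quantified 16hr later by CellTiter-Fluor fluorescence, measured after 1hr with reagent at 37C.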
# % is set by controls: 0 for no effect and ±100 for the full control effect; potency is the fitted concentration of half-maximal effect.
SMILES,"activity change, negative = cytotoxicity",Potency
c1ccc(CCCc2ccncc2)cc1,-7.52% (inactive),
CCN(CC)c1ccc(C(=C2C=CC(=[N+](CC)CC)C=C2)c2ccc(S(=O)(=O)O)cc2S(=O)(=O)[O-])cc1,,15.4 µM (active)
CC(C)(O)CCc1ccccc1,-0.631% (inactive),
CC(=O)OCC(C)C,5.94% (inactive),
CC(C)(O)c1coc(S(=O)(=O)NC(=O)Nc2c3c(cc4c2CCC4)CCC3)c1,1.98% (inactive),
CCCCCCCCCCCCCCCC(=O)OCC,-1.18% (inactive),
CN1C(CSCC(F)(F)F)Nc2cc(Cl)c(S(N)(=O)=O)cc2S1(=O)=O (centres undefined),0.267% [at 42.5 µM] (inactive),
CC1C(C)(C)C2=C(C(=O)CCC2)C1(C)C (centres undefined),1.67% (inactive),
CCCCCCCCCCCCCC(=O)OCC(O)CO (centres undefined),-0.98% (inactive),
CC(C)C(O)C(C)(C)CO (centres undefined),0.314% (inactive),
Cc1cccc(C)c1NC(=O)c1cc(S(N)(=O)=O)c(Cl)cc1O,-0.306% [at 42.5 µM] (inactive),
CC1CCCC(=O)C1=O (centres undefined),-2.69% (inactive),
O=C(NS(=O)(=O)/C=C/c1ccccc1)c1ccc(F)cc1Cl,3.32% (inactive),
Nc1ccc(F)cc1,4.46% (inactive),
CCOc1ncc(F)c(=O)[nH]1,12.7% [at 42.5 µM] (inactive),
O=S(=O)(O)CO,4.84% (inactive),
CCC(Cl)CC(Cl)C(Cl)C(Cl)C(Cl)C(C)Cl (centres undefined),10.4% [at 19 µM] (inactive),
O=CNNC=O,-0.868% (inactive),
CCC(C)(C)C(=O)O,12.4% (inactive),
CCOC(=O)C(C)O (centres undefined),7.05% (inactive),

SMILES,"activity change, negative = cytotoxicity",Potency
CCC(CO)(CO)CO,6.94% (inactive),
CCN(Cc1cccc(S(=O)(=O)O)c1)c1ccc(C(=C2C=CC(=[N+](CC)Cc3cccc(S(=O)(=O)O)c3)C=C2)c2ccccc2S(=O)(=O)[O-])cc1,,17.3 µM (active)
CCN(CC)c1cccc(O)c1,-0.499% (inactive),
CCCCCCC(O)CCCCCCCCCCC(=O)OC (centres undefined),1.07% (inactive),
COC(C)(C)OC,5.36% (inactive),
CCCCCCCC/C=C/C(=O)O,0.0524% [at 42.5 µM] (inactive),
O=C(O)CO,1.11% (inactive),
CCCCOC(=O)CCCCC(=O)OCCCC,8.07% (inactive),
CC(=O)NCCO,0.762% (inactive),
CSCC[C@H](NC(=O)[C@H](Cc1c[nH]c2ccccc12)NC(=O)CCNC(=O)OC(C)(C)C)C(=O)N[C@@H](CC(=O)O)C(=O)N[C@@H](Cc1ccccc1)C(N)=O,0.578% [at 42.5 µM] (inactive),
FC(F)(F)C(F)(F)C(F)(F)C(F)(F)CCI,1.26% [at 42.5 µM] (inactive),
COC1CCC=CO1 (centres undefined),3.38% (inactive),
CCc1ccc(C)cc1,5.67% (inactive),
O=C(O)CCS,6.09% (inactive),
CC(C)C(=O)OCCOc1ccccc1,4.17% (inactive),
[Cl][Nd]([Cl])[Cl],5.91% (inactive),
NC(=O)CCCCC(N)=O,-0.093% (inactive),
CC(C)N(C)C,8.18% (inactive),
Cc1oc(=O)oc1COC(=O)[C@@H]1N2C(=O)[C@@H](NC(=O)[C@H](N)c3ccccc3)[C@H]2SC1(C)C,-0.011% [at 42.5 µM] (inactive),
